Assays:
Test in all cases: log2 ratio of Biotin-Ahx-Ub-VS probe labelling (fragment/DMSO); higher = less target engagement (more negative = stronger competition), active = hit call of the paper (q ≤ 0.05, log2 ratio ≤ -1)
Details in all cases: compound concentration: 200 uM; treatment time: 3 h
USP34 = USP34 (UniProt Q70CQ2)
How it was run: (§1)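 The table lists average log2 ratios of fragment over vehicle, from an unpaired t-test on global-median-normalised Spectronaut label-free quantities. Proteins with ≥2 unique peptides were used. Samples were HEK293T lysate (495 µg) treated in triplicate with fragment at 200 µM or vehicle for 3 h, then with Biotin-Ahx-Ub-VS (0.5 µM final) for 1 h, with labelled DUBs NeutrAvidin-enriched and run by diaPASEF LC-MS/MS.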

USP36 = molecular target: T1, USP36 (UniProt Q9P275)
T1 sequence (whole entry): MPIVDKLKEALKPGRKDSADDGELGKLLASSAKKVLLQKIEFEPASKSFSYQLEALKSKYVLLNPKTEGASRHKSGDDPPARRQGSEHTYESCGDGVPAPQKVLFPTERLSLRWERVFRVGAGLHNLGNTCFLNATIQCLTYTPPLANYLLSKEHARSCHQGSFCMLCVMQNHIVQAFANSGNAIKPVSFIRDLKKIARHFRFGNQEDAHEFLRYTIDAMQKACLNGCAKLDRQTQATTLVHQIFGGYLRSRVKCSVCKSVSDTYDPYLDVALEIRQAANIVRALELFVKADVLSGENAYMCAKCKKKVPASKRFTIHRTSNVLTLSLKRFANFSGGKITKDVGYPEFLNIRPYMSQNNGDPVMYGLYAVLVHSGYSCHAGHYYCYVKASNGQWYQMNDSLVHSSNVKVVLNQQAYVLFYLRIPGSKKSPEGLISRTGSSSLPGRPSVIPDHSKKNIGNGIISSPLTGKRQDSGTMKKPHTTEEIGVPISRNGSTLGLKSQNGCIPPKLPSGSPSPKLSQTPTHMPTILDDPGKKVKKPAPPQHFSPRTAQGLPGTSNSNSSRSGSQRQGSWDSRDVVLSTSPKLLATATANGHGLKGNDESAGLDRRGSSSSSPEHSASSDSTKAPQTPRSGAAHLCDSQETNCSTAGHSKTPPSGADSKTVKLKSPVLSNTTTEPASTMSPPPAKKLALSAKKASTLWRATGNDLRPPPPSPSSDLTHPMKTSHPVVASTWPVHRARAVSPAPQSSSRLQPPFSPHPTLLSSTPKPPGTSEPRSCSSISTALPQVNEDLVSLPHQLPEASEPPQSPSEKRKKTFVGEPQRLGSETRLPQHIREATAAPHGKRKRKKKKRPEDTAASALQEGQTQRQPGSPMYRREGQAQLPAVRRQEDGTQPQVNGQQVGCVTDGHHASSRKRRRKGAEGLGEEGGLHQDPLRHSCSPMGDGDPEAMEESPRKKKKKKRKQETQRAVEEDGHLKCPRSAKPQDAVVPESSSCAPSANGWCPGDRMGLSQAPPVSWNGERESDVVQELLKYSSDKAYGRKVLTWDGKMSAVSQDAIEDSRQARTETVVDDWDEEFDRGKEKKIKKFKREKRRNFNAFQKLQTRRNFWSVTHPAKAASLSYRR
How it was run: as §1

USP38 = molecular target: T2, USP38 (UniProt Q8NB14)
T2 sequence (whole entry): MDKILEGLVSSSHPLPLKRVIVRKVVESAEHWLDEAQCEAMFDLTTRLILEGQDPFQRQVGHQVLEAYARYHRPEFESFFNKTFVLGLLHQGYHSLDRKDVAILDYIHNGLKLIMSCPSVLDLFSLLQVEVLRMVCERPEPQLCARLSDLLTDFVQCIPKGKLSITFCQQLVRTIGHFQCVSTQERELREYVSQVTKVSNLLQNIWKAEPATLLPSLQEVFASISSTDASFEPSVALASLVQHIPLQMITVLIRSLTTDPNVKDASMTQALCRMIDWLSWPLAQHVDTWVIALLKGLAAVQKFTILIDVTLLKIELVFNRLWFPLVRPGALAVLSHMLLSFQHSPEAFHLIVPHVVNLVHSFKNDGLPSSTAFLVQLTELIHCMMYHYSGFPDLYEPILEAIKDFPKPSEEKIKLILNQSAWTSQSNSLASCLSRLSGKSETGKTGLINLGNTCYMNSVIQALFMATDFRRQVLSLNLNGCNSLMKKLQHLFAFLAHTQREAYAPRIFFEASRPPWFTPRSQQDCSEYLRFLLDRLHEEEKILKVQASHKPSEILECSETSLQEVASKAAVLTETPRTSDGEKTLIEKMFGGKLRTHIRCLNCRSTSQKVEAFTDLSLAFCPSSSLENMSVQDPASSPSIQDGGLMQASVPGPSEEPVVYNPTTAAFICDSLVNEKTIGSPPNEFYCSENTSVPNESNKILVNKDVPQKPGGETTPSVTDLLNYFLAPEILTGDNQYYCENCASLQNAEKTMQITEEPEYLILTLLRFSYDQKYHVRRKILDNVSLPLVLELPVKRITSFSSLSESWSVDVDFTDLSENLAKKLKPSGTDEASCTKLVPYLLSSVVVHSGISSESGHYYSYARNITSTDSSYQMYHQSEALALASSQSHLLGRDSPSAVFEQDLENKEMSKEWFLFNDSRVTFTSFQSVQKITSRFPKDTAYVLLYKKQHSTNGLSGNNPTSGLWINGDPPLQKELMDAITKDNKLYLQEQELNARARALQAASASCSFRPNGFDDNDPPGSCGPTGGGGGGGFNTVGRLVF
How it was run: as §1

USP39 = molecular target: T3, USP39 (UniProt Q53GS9)
T3 sequence (whole entry): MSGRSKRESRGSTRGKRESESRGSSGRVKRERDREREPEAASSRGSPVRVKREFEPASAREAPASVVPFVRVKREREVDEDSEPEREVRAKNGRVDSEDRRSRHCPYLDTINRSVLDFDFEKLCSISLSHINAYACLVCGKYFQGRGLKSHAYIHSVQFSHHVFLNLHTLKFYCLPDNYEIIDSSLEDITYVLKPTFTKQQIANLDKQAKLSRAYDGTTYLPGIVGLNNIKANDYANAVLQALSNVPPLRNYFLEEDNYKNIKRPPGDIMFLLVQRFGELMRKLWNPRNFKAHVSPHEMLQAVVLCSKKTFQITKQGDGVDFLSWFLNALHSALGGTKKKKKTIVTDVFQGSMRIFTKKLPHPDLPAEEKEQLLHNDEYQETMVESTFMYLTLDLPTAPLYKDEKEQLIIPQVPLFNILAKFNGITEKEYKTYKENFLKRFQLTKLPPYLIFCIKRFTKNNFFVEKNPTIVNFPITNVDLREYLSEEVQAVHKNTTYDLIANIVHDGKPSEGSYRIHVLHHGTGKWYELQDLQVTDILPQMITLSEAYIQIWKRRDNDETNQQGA
How it was run: as §1

USP4 = molecular target: T4, USP4 (UniProt Q13107)
T4 sequence (whole entry): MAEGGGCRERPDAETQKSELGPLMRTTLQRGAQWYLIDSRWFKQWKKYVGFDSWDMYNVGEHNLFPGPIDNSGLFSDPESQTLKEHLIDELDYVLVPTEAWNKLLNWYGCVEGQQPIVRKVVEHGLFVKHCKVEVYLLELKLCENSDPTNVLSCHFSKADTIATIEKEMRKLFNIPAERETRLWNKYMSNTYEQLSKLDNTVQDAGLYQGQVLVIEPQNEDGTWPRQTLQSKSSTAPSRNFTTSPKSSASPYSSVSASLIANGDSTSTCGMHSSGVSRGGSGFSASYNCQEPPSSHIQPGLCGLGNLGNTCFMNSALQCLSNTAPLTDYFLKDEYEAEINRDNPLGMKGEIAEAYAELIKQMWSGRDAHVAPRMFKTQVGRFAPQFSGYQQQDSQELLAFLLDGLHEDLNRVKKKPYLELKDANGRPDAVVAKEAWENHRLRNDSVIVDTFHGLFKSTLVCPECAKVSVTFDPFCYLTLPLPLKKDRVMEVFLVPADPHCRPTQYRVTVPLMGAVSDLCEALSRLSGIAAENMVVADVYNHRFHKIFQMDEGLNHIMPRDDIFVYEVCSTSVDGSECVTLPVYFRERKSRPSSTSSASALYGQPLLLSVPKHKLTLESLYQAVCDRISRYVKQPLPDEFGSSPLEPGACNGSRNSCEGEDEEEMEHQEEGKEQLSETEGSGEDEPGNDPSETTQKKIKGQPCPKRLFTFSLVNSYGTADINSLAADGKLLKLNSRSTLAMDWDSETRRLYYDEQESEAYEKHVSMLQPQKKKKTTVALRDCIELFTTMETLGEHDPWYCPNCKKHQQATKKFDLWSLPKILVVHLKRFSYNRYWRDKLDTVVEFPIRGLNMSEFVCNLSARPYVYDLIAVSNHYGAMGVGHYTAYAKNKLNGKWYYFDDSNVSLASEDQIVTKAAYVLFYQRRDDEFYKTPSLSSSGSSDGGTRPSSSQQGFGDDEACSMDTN
How it was run: as §1

Measured: log2 ratio of Biotin-Ahx-Ub-VS probe labelling

USP34, sequence (Q70CQ2 whole entry, the tested form may be a part): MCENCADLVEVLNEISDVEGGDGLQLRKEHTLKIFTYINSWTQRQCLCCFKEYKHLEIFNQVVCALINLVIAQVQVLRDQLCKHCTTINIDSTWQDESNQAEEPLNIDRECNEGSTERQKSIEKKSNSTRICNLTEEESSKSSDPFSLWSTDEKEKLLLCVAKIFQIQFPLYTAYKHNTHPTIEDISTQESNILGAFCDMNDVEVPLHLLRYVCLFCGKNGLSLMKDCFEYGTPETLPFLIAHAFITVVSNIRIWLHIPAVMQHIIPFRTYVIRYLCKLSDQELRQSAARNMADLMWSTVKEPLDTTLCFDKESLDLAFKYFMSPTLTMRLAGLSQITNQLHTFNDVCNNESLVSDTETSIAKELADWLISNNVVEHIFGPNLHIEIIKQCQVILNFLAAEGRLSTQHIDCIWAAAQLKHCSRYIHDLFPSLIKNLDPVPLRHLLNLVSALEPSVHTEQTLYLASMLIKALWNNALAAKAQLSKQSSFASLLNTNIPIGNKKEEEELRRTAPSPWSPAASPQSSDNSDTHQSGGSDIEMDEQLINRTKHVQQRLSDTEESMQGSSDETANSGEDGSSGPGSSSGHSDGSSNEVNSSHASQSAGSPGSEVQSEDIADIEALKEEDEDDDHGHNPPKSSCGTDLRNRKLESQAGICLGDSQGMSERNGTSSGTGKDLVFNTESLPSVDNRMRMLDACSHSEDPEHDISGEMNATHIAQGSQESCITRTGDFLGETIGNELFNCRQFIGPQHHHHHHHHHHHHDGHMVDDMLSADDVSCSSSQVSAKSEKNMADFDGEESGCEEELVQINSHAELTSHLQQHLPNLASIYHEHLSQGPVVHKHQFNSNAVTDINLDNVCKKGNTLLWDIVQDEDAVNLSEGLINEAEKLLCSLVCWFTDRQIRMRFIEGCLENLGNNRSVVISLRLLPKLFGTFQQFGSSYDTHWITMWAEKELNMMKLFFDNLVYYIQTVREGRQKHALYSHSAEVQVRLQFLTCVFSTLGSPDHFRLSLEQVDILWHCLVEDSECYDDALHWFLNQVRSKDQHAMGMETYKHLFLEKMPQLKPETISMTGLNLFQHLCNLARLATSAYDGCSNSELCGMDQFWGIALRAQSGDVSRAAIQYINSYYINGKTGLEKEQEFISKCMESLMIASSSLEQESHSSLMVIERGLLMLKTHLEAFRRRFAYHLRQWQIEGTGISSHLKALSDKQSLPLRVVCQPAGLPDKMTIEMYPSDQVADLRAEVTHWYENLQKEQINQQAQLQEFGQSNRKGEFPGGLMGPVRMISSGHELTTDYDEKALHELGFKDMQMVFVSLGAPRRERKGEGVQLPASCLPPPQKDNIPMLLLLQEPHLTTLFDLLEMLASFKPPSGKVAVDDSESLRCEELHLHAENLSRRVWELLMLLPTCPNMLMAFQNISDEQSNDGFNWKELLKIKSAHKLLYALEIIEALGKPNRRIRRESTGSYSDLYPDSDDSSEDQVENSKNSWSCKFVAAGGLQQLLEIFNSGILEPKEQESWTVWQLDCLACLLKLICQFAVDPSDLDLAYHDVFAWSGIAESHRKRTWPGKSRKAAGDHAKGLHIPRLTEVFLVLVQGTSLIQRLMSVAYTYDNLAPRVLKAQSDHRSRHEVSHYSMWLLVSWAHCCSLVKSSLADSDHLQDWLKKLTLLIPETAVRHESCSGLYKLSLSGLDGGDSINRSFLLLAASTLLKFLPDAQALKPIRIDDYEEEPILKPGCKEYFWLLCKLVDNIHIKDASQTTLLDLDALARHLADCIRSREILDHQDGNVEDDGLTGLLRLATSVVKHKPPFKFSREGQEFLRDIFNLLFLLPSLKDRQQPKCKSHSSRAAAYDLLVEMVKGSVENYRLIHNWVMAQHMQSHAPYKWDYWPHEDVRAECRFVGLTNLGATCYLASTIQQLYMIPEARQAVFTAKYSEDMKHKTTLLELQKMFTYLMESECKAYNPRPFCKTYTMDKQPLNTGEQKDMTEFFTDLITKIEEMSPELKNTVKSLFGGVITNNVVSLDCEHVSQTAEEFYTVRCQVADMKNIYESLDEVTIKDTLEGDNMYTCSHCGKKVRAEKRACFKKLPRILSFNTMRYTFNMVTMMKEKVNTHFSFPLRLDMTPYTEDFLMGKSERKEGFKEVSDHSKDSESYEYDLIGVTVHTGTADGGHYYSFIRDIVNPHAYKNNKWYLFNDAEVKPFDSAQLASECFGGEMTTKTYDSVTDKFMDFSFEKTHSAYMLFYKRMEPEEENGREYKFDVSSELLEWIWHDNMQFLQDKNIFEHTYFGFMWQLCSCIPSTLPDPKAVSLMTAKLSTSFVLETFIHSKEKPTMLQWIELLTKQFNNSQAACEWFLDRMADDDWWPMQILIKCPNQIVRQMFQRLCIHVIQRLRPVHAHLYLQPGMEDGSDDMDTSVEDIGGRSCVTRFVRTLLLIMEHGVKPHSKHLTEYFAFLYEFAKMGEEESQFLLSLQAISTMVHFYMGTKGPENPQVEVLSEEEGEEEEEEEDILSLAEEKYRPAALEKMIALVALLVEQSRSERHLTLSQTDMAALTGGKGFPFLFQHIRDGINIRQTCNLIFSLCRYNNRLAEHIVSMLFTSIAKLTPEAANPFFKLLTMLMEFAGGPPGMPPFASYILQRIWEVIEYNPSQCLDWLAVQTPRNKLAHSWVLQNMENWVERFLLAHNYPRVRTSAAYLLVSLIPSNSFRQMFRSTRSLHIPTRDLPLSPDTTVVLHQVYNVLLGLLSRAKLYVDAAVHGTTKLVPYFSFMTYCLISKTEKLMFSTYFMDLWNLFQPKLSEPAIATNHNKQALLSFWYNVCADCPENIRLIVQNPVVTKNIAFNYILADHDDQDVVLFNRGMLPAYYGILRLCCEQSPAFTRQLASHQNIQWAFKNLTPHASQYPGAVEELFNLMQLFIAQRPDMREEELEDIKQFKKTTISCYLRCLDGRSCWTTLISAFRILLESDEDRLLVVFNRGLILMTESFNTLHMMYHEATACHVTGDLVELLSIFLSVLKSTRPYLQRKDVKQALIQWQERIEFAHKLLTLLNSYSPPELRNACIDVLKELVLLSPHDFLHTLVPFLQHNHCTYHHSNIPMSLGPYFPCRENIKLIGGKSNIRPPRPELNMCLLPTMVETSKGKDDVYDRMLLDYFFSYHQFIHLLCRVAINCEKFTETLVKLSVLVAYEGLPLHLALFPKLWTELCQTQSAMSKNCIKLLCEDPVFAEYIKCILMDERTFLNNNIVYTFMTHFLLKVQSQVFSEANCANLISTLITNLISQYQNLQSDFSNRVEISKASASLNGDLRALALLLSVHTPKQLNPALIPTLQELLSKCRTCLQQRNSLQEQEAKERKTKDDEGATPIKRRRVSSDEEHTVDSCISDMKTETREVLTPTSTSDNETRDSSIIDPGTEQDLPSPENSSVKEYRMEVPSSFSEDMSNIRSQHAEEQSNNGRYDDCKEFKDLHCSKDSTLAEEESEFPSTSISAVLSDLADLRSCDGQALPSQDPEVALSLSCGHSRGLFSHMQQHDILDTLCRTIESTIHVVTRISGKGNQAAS

Cc1nc(CN2CCN(C(=O)CCl)CC2)cs1
inactive: USP34 0.0453 | USP36 -0.0366 | USP38 -0.217 | USP39 -0.381 | USP4 -0.261
